Counter-ions that a name gives are not always drawn. Whole data set: some 2,800 compounds, median “cell viability relative to vehicle” near 1.1, cut for the lowest 2% near 0.19. Shown is part of a subset that was picked to be rich in the lowest values.
system: NCI-H2228 parental; assay: cell viability relative to vehicle (fraction of vehicle); NCI-H2228 is an ALK-positive lung cancer line and DTP means drug-tolerant persister; higher = less growth inhibition; conditions: 100 nM; treatment time 6 days
In short: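 Each value is viability relative to vehicle-treated cells, measured as ATP with the CellTiter-Glo 3D Cell Viability Assay. Parental NCI-H2228 cells and drug-tolerant persisters (1000 nM targeted drug, 13 days) in 384-well plates received the 3114-agent TargetMol anti-cancer compound library at 100 nM, or DMSO, and were read 6 days later.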

Row | SMILES | cell viability
1 | CC(=O)OC(CC(C)C1=C2C[C@H](O)C3[C@@]4(C)CCC(=O)C(C)(C)C4CC[C@]3(C)[C@@]2(C)CC1)C1OC1(C)C (stereo not given in full) [Alisol B 23-acetate] | 0.99
2 | CNC(=O)[C@H](Cc1ccccc1)NC(=O)[C@H](CC(C)C)[C@H](CSc1cccs1)C(=O)NO [Batimastat] | 1.08
3 | CC(C)C[C@H](NC(=O)[C@@H](O)[C@H](N)Cc1ccccc1)C(=O)O [Ubenimex] | 1.08
4 | CC(C)C[C@H](NC(=O)[C@@H](O)[C@H](N)Cc1ccccc1)C(=O)O [Bestatin hydrochloride] | 1.16
5 | CC(C)C[C@H](NC(=O)[C@@H](NC(=O)c1cccc(-c2ccccc2)n1)[C@@H](C)O)B(O)O [Delanzomib] | 0.096
6 | CC(C)C[C@H](NC(=O)[C@H](Cc1ccccc1)NC(=O)c1cnccn1)B(O)O [Bortezomib] | 0.067
7 | CCCOc1ccc(/C=C2\SC(=O)NC2=O)cc1 | 1.11
8 | CCn1c(=Cc2cccc[n+]2CC)sc(=C2Sc3ccccc3N2C)c1=O | 1.04
9 | COc1ccc(/C=C/c2cc(O)cc(O[C@@H]3O[C@H](CO)[C@@H](O)[C@H](O)[C@H]3O)c2)cc1O [Rhaponiticin] | 1.11
10 | CC(C)=CCC[C@](C)(O[C@@H]1O[C@H](CO)[C@@H](O)[C@H](O)[C@H]1O)[C@H]1CC[C@]2(C)[C@@H]1[C@H](O)C[C@@H]1[C@@]3(C)CC[C@H](O)C(C)(C)[C@@H]3[C@@H](O)C[C@]12C [Ginsenoside F1] | 1.1
11 | C=C1CC[C@@H]2[C@](C)(CO[C@@H]3O[C@H](CO)[C@@H](O)[C@H](O)[C@H]3O)CCC[C@@]2(C)[C@@H]1CCC1=CCOC1=O [Neoandrographolide] | 1.08
12 | O=C1N[C@@H](Cc2c[nH]c3ccccc23)C(=O)N2CCC[C@@H]12 [Brevianamide F] | 1.05
13 | Nc1nc(O)c2[nH]nnc2n1 [8-Azaguanine] | 0.571
14 | CCc1cnn2c(NCc3ccc[n+]([O-])c3)cc(N3CCCC[C@H]3CCO)nc12 [Dinaciclib] | 0.118
15 | COc1ccc(CNc2nc(N3CCC[C@H]3CO)ncc2C(=O)NCc2ncccn2)cc1Cl [Avanafil] | 0.966
16 | O=C1C[C@@H](c2ccc(O)c(O)c2)Oc2cc(O)cc(O)c21 [Eriodictyol] | 1.04
17 | COc1cccc(OCCCN)c1-c1cc(Nc2cnc(C#N)cn2)n[nH]1 [Prexasertib dihydrochloride] | 0.169
18 | N#Cc1cnc(Nc2cc(NC[C@H]3CNCCO3)c(C(F)(F)F)cn2)cn1 | 1.07
19 | Cc1cc(O)c(C(=O)CCC(C)C)c(=O)o1 [Pogostone] | 1.04
20 | O=C(NCc1ccc(S(=O)(=O)c2cc(F)cc(F)c2)cc1)c1ccc2nccn2c1 | 0.117
21 | Cc1ccc(S(=O)(=O)Cc2nc(-c3ccc(C(=O)NCc4cccnc4)cc3)oc2C)cc1 | 0.875
22 | O=S(=O)(c1ccc(Cl)cc1)N1CCN(c2ccnc3cc(Cl)ccc23)CC1 | 1.08
23 | CCCCCCCCCCCCCCOc1ccc(C(=O)O)o1 | 1.05

Row | SMILES | cell viability
24 | O=C(NCCN1CCOCC1)Nc1ccc(C(=O)/C=C/c2cccc(N3CCOCC3)n2)cc1 | 1.09
25 | CC(=O)c1cnc2ccc(-c3cc(Cl)c(O)c(Cl)c3)nc2c1N[C@H]1CC[C@H](CN(C)C)CC1 | 0.657
26 | O=C(NCCCNc1nc(Nc2cccc(CN3CCOCC3)c2)ncc1C1CC1)C1CCC1 | 0.937
27 | CC(=O)Nc1ccn([C@@H]2O[C@H](CO)[C@@H](O)[C@H]2O)c(=O)n1 [N4-Acetylcytidine] | 1.06
28 | Nc1ccn([C@@H]2CS[C@H](CO)O2)c(=O)n1 [Lamivudine] | 1.21
29 | Nc1ccn([C@H]2C[C@H](O)[C@@H](CO)O2)c(=O)n1 [2'-Deoxycytidine monohydrate] | 1.07
30 | Nc1ccn([C@@H]2O[C@H](CO)[C@@H](O)[C@H]2O)c(=O)n1 [Cytidine] | 0.915
31 | Nc1ccn([C@@H]2O[C@H](CO)[C@@H](O)C2(F)F)c(=O)n1 [Gemcitabine HCl] | 0.121
32 | CCCC(CCC)C(=O)Nc1ccn([C@@H]2O[C@H](CO)[C@@H](O)C2(F)F)c(=O)n1 | 1.12
33 | C[C@H](NP(=O)(OC[C@H]1O[C@@H](n2ccc(N)nc2=O)C(F)(F)[C@@H]1O)Oc1ccccc1)C(=O)OCc1ccccc1 (stereo not given in full) [Acelarin] | 0.135
34 | Nc1ccn([C@@H]2O[C@H](CO)[C@@H](O)[C@@H]2O)c(=O)n1 [Cytarabine] | 0.12
35 | Nc1ccn([C@@H]2O[C@H](CO)[C@@H](O)C2(F)F)c(=O)n1 [Gemcitabine] | 0.0956
36 | CCNC(=O)c1cc2c(-c3cc(C(C)(C)O)ccc3Oc3c(C)cc(F)cc3C)cn(C)c(=O)c2[nH]1 | 0.898
37 | C[C@H](NC(=O)CCC(F)(F)F)C(=O)N[C@@H]1C(=O)N(CCO)c2ncccc2-c2ccccc21 [Crenigacestat] | 1.05
38 | CC(C)=CCC[C@](C)(O[C@@H]1O[C@H](CO)[C@@H](O)[C@H](O)[C@H]1O)[C@H]1CC[C@]2(C)[C@@H]1[C@H](O)C[C@@H]1[C@@]3(C)CC[C@H](O[C@@H]4O[C@H](CO)[C@@H](O)[C@H](O)[C@H]4O[C@@H]4O[C@H](CO)[C@@H](O)[C@H](O)[C@H]4O)C(C)(C)[C@@H]3CC[C@]12C [Ginsenoside Rd] | 1.18
39 | C=CC(=O)Nc1ccc(CN2C(=O)N(c3cc(OC)cc(OC)c3)Cc3cnc(Nc4ccc(N5CCN(C)CC5)cc4)nc32)cc1 | 0.858
40 | OC[C@H]1O[C@@H](Oc2ccc3c(c2)OC[C@H]2c4cc5c(cc4O[C@@H]32)OCO5)[C@H](O)[C@@H](O)[C@@H]1O [Trifolirhizin] | 1.02
41 | O=c1cc(N2CCOCC2)oc2c(-c3ccc4c(c3)OCCO4)csc12 | 1.14
42 | Nc1ccccc1NC(=O)CCCCCCC(=O)Nc1ccccc1 | 1.09
43 | Cc1c[nH]c2nc(Nc3ccc(N4CCN(C)CC4)c(F)c3)nc(-c3cccc(CC#N)c3)c12 | 0.777
44 | Cc1ncc(CCCN(C)C)cc1Nc1ncc2c(n1)-c1ccc(C(F)(F)F)cc1NC(=S)C2 | 0.178
45 | C=C(C)[C@@H]1CC[C@]2(C)[C@H](CC=C3[C@@H]4[C@@H](C)[C@H](C)CC[C@]4(C)CC[C@]32C)[C@@]1(C)CCC(=O)O [Roburic acid] | 1.08
